SENP7 block = SENP7 protease inhibitors, primary screen, biochemical, luminescence, uHTS; Sentrin-specific protease 7 (Homo sapiens), Q9BQF6; recombinant SENP7, Z-RLRGG-aminoluciferin luminescence, 40 min; inhibition, % at 5 µM; 330,000 compounds, 1.5% hits; AID 434973, 2010;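 active means inhibition above about 50% at the single test dose, limit read from the data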
Target sequence (Q9BQF6 706-1050 limits assumed): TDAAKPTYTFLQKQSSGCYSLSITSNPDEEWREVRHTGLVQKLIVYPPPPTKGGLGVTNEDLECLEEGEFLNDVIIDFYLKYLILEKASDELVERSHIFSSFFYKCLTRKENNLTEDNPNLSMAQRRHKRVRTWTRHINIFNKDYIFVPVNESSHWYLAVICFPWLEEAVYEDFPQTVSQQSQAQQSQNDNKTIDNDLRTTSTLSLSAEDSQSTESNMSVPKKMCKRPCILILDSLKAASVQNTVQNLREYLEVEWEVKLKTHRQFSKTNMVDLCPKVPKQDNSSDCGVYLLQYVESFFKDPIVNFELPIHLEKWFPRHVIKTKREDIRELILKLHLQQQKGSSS
PPC-1+TRAIL kill = compounds killing PPC-1 cancer cells with TRAIL present, primary screen, TRAIL potentiator project, ATPLite luminescence, uHTS | PPC-1 cells + TRAIL, ATPLite viability luminescence | cell killing (% activity), % at 4 µM or 5 µM | 220,000 compounds, 0.41% hits;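 active means cell killing above 50% in the first pass at 4 µM, then a duplicate retest at 5 µM averaging 50% or more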
SENP8 block-1 = SENP8 protease inhibitors, primary screen, biochemical, luminescence. Sentrin-specific protease 8 (Homo sapiens), Q96LD8. purified SENP8, Z-RLRGG-aminoluciferin cleavage. inhibition, % at 10 µM. 330,000 compounds, 1.2% hits. AID 2540, 2010; in the data active means inhibition above about 50%
Target sequence (Q96LD8 whole entry, looked up): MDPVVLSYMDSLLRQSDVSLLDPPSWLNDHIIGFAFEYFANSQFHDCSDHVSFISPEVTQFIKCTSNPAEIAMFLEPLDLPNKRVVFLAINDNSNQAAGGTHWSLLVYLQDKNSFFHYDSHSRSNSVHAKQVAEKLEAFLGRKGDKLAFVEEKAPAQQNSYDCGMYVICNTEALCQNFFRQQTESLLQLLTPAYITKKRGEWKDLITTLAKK
SENP6 inh = SENP6 protease inhibitors, primary screen, biochemical, luminescence, uHTS. 330,000 compounds, 1.8% hits. Recombinant SENP6 catalytic domain, aminoluciferin luminescence. Sentrin-specific protease 6 (Homo sapiens), Q9GZR1. inhibition, % at 10 µM. AID 2599, 2010;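 active means inhibition above about 50% at the single tested dose, limit read from the data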
C8 TRAIL sens = viability loss with TRAIL in NB7+C8 cells, primary screen, TRAIL sensitizer project, cell-based, ATPlite luminescence | inhibition (viability loss, TRAIL sensitization), % at 10 µM | 360,000 compounds, 1% hits | AID 624354, 2012;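 active means compounds causing at least 50% loss of cell viability in the single-dose screen, relative to plate controls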
SENP8 block-2 = human SENP8 protease inhibitors, primary screen, biochemical, fluorescence, Nedd8 protein substrate, uHTS; Sentrin-specific protease 8 (Homo sapiens), Q96LD8; recombinant SENP8; 360,000 compounds, 0.64% hits; AID 602440, 2012; inhibition, % at 20 µM; in the data active means inhibition mostly above about 40%, no sharp cut-off; inactive means mostly below about 27%
SENP8 conf = SENP8 protease inhibitors, retest, confirmation, biochemical, luminescence, single concentration. inhibition, % at 12.5 µM. 6,200 compounds, 40% hits. shares compounds with SENP7 block. Recombinant SENP8, Z-RLRGG-aminoluciferin luminescence, 60 min;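 active means mean inhibition across replicates above about 50%, limit read from the data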
SENP6 conf = SENP6 protease inhibitors, confirmation, biochemical, luminescence, single concentration; 6,200 compounds, 58% hits; inhibition, % at 12.5 µM; recombinant SENP6, Z-RLRGG-aminoluciferin luminescence; AID 488915, 2010; shares compounds with SENP7 block
SENP7 conf = SENP7 protease inhibitors, retest, confirmation, biochemical, luminescence, single concentration; inhibition, % at 12.5 µM; 6,200 compounds, 69% hits; recombinant SENP7, Z-RLRGG-aminoluciferin luminescence, 40 min; shares compounds with SENP7 block; AID 488917, 2010
Casp3 select = caspase-3 protease inhibitors, confirmation, selectivity assay for SENP inhibitor project, biochemical, single concentration; AID 488918, 2010; inhibition, % at 12.5 µM; 6,200 compounds, 60% hits; shares compounds with SENP7 block; purified caspase-3, Z-DEVD-aminoluciferin luminescence, 60 min;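 active means mean inhibition above about 50%, limit read from the data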
Luc interf = counter-screen for SENP inhibitors: luminescence interference; shares compounds with SENP7 block; Pre-incubated SENP8/Z-RLRGG-aminoluciferin, luciferase luminescence interference; inhibition, % at 12.5 µM; 6,200 compounds, 39% hits; AID 488919;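 active means mean inhibition above about 50% when retested at one dose, limit read from the data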
Numbers stand for hits; . = inactive; / = no result shown. Only some compounds are listed: those with a hit (about 3% of all), similar ones and a draw of the others.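 How the source made its calls, unless noted: active means mean inhibition above about 50% in the one-dose retest (limit read from the data); inactive means the rest.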

SMILES	SENP7 block	PPC-1+TRAIL kill	SENP8 block-1	SENP6 inh	C8 TRAIL sens	SENP8 block-2	SENP8 conf	SENP6 conf	SENP7 conf	Casp3 select	Luc interf
Cc1ccccc1NC(=O)/C=C/c1cccs1	63	.	.	.	.	.	52	51	86	80	70
O=C(N/N=C/c1ccncc1)c1cccc(N/N=C/c2ccncc2)c1	.	.	.	.	.	.	/	/	/	/	/
O=[N+]([O-])c1ccc2nc(-c3ccccc3)oc2c1	71	.	63	77	.	.	54	59	78	70	.
O=C(NC1=NCCS1)c1ccc(Cl)c(Cl)c1	60	/	.	70	.	.	.	63	.	65	.
COc1ccc(C(=O)Nc2ccc3c(c2)OCCO3)cc1Br	61	/	56	72	.	.	.	.	80	54	.
O=C(Nc1ccc2ccccc2n1)c1ccccc1Cl	95	/	89	88	.	.	94	94	102	94	.
COC(=O)C1=C(CCc2ccccc2)NC(=O)NC1c1ccc(Br)cc1 (stereo not given)	.	/	.	.	.	.	/	/	/	/	/
O=C(CSc1ccc(Br)cc1)Nc1ccccc1N1CCOCC1	.	/	.	.	.	.	/	/	/	/	/
N#C/C(=C/c1ccc(Br)o1)C(N)=O	.	.	.	.	.	.	/	/	/	/	/
CCS(=O)(=O)N1CCN=C1SCc1cccnc1	.	.	.	.	.	.	/	/	/	/	/
O=C(Nc1ccccc1C(=O)O)c1ccc(NC(=O)C2CC2)cc1	.	/	61	67	65	.	76	75	94	88	83
O=c1cc(CN(Cc2ccccc2)Cc2ccccc2)c2ccccc2o1	/	/	/	/	.	.	/	/	/	/	/
O=C(Nc1ccc(N2CCCC2)cc1)c1cccc(F)c1	92.7	.	89.0	94.1	.	.	87.1	86.4	96.4	79.7	74.6
O=C(COc1ccccc1)N[C@@H]1c2ccccc2CC[C@@H]1O	.	/	/	/	.	.	/	/	/	/	/
COc1cc2sc3cc(NCC[C@@H]4CCCN4C)ccc3c(=O)c2cc1OC	52.8	/	50.2	57.0	.	.	.	.	.	.	.
O=C(CCN1C(=O)/C(=C/c2ccccc2Cl)SC1=S)NC1CCCC1	.	/	.	.	.	.	/	/	/	/	/
Cc1ccccc1C1N=C2Oc3ccccc3C=C2C(=O)N1 (stereo not given)	/	/	/	/	.	.	/	/	/	/	/
Cc1ccc(Cl)cc1N1CCN(S(=O)(=O)N2CCCCC2)CC1	/	.	/	/	.	.	/	/	/	/	/
O=C(NCCN1CCN(c2ccccc2)CC1)c1cccn2c(=O)c3ccccc3nc12	.	.	.	.	.	.	/	/	/	/	/
O=C(c1ccc(F)c(S(=O)(=O)N2CCOCC2)c1)N1CCc2ccccc21	.	/	.	.	.	.	/	/	/	/	/
C/C(O)=C(/C#N)c1nc2ccccc2[nH]1	.	.	.	.	.	.	/	/	/	/	/
Cc1ccc(-n2cc(C(=O)c3ccccc3O)cn2)cc1	97.0	.	91.6	91.4	60.0	.	.	96.7	100.9	92.2	.
CCCC(=O)Nc1ccc2oc(-c3ccc(OC)c(Br)c3)nc2c1	51	.	.	.	.	.	.	.	.	.	.
CC(C)(C)N1C(=O)Cc2c1nc(N)c1c(N)nc(N3CCCCC3CO)c(C#N)c21 (stereo not given)	94	.	97	93	.	.	.	.	.	.	.
O=c1cc(-c2cccs2)oc2ccc(Cl)cc12	50	.	.	55	.	.	.	.	51	.	.
SMILES	SENP7 block	PPC-1+TRAIL kill	SENP8 block-1	SENP6 inh	C8 TRAIL sens	SENP8 block-2	SENP8 conf	SENP6 conf	SENP7 conf	Casp3 select	Luc interf
CCCc1cc(C(=O)Nc2cccc([N+](=O)[O-])c2)cs1	72	/	59	87	.	.	.	73	92	.	56
O/N=C/c1ccc(OCc2ccccc2)c(Cl)c1	59.2	.	64.5	86.1	.	.	.	72.2	90.3	.	76.3
Cc1ccc(C(=O)Nc2ccc3c(c2)OCO3)cc1S(=O)(=O)N1CCCC1	.	.	.	.	.	.	/	/	/	/	/
Cc1cc(=O)[nH]n(CCO)c1=O	.	.	.	.	.	.	/	/	/	/	/
CN(Cc1ccccc1)C(=O)[C@@H]1CCCN1C(=O)[C@@H]1CCCN1C(=O)OC(C)(C)C	/	/	/	/	.	.	/	/	/	/	/
Cc1nc(C#N)c(N/N=C/c2cccc(Cl)c2)o1	.	.	86	78	.	.	.	91	100	80	84
Fc1ccc(-n2nnc(-c3ccccc3)n2)cc1	.	/	.	.	.	.	/	/	/	/	/
O=C(CN1CC(=O)Nc2ccccc21)NCCc1ccc(Cl)cc1Cl	.	/	.	.	.	.	/	/	/	/	/
CCCC1=NN(c2ccc([N+](=O)[O-])cc2)C(=O)/C1=C\N(C)C	96	.	95	95	.	52	97	97	102	97	97
COc1ccc(C(=O)NCc2ccc(-c3nc4ccccc4s3)cc2)cc1	.	.	.	.	.	.	/	/	/	/	/
CCOC(=O)c1cnc2c(-c3ccc(F)cc3)cnn2c1C(F)(F)F	/	.	/	/	.	.	/	/	/	/	/
O=C(Nc1nc2c(F)cc(F)cc2s1)c1ccccn1	93	.	64	70	71	.	61	69	.	79	.
O=C(O)c1cccc(C(=O)Cc2ccccc2)c1	.	.	55.5	74.6	.	.	62.6	60.1	87.7	91.5	73.8
Cc1ccc(NC(=O)Nc2ccccc2C(=O)NCc2ccccc2)cc1	73	.	.	.	.	.	.	.	76	56	.
O=C(Nc1nc2c(F)cc(F)cc2s1)c1ccc([N+](=O)[O-])o1	.	/	69	73	.	.	.	.	.	.	.
COc1ccc(NC(=O)c2csc3c2CCCC3)cc1	50	.	.	.	.	.	.	.	75	.	.
CC(=O)c1cccc(NC(=O)c2ccc(C)c(S(=O)(=O)N3CCOCC3)c2)c1	.	/	.	.	.	.	/	/	/	/	/
Cn1ccsc1=NC(=O)c1ccc(OC(F)(F)F)cc1	60.9	/	51.2	63.2	.	.	55.8	58.5	88.2	62.0	66.0

Bioassay records as filed in PubChem.
